Experimental findings from PubChem BioAssay (Tox21) are described below.

Results filed as inconclusive are left out. Calls of active or inactive are those of the source. The call rests on the fitted dose curve; in most records, active means well fitted curve in the direction sought with a large enough effect in the repeat runs; inconclusive means weak or mixed curves; inactive means no such curve, though single readings can be large; an effect the other way counts as inactive or inconclusive.

Experiment [1] can be described thus: qHTS assay to identify small molecule antagonists of the retinoid acid receptor (RAR) signaling pathway - cell viability counter screen (AID 1159551). Further: nearly all actives have a fitted effect of over 35% in size. Further: potency means the concentration at half of the fitted maximal effect. The method, boiled down:
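Cytotoxicity counter screen: ATP content quantified by CellTiter-Glo luminescence in C3RL4 cells treated 6 hr at 37 C with compound and retinol (1 uM final). Cells plated at 1,000/well and cultured overnight before dosing.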

Experiment [2] can be described thus: qHTS assay to identify small molecule antagonists of the retinoic acid receptor (RAR) signaling pathway (AID 1159552; further: nearly all actives have a fitted effect of over 50% in size; further: potency means the concentration at half of the fitted maximal effect). The method, boiled down: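 Luminescent RARE reporter read-out in C3RL4 cells: 6 hr co-treatment at 37 C of test compounds with retinol at 1 uM final. Cells plated overnight beforehand; luciferase reagent incubated 30 min at room temperature before reading.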
Background: In qHTS, concentration-response curves come from the screen itself.

The nature of experiment [3]: qHTS assay to identify small molecule agonists of the retinoic acid receptor (RAR) signaling pathway (AID 1159553). Further: potency means the concentration at half of the fitted maximal effect. The method, boiled down:
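Luminescence was measured 30 min after luciferase reagent addition at room temperature. Before that, C3RL4 reporter cells (1,000 per well, plated overnight) were treated with compound for 6 hr at 37 C and 5% CO2.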

Experiment [4] can be described thus: qHTS assay to identify small molecule antagonists of the estrogen related receptor (ERR) signaling pathway - cell viability counter screen (AID 1224818). Further: series mostly up to about 46 µM. The method, boiled down: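 Cytotoxicity counter screen: fluorescence from CellTiter-Fluor, added after 17.5 h compound exposure at 37 C and read 30 min later. ERR cell line seeded at 2,000 cells/well, preincubated 6 h before dosing.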

As to `CC(C)(O)c1ccc(CNC(=O)c2cccnc2Oc2ccc(F)cc2)cc1`, the Potency entry in experiment [1], in experiment [2] and in experiment [3] was “inactive” each time.

As for `O=[N+]([O-])c1cccc(S(=O)(=O)O)c1`, the Potency result in experiment [1] and in experiment [3] was “inactive” in each case.

As for `CN(C)CCN(Cc1ccc(Cl)cc1)c1ccccn1`, the Potency entry in experiment [1], in experiment [2] and in experiment [3] was “inactive” each time.

As to `CC(C)=CCC/C(C)=C/CC/C(C)=C/CO`, the Potency entry in experiment [1] and in experiment [3] was “inactive” in each case.

Regarding `CNCCCN1c2ccccc2CCc2ccccc21`, the outcome in experiment [4] was inactive.

For `O=C(O)C1(C(=O)Nc2ccc(Cl)cc2Cl)CC1`, the Potency result in experiment [1] and in experiment [2] was “inactive” throughout. Also, the Potency in experiment [3] is 6.11 µM (active).

Turning to `O=C(NCC1CN(c2ccc(N3CCOCC3=O)cc2)C(=O)O1)c1ccc(Cl)s1` (stereo not given), the Potency result in experiment [1] and in experiment [2] was “inactive” in each case.

Take `COC(=O)C1=C(C)NC(COC(N)=O)=C(C(=O)OC(C)C)C1c1cccc(Cl)c1Cl` (stereo not given): the Potency entry in experiment [1] is “inactive”.

For the compound `CCOC(=O)NCCOc1ccc(Oc2ccccc2)cc1`, the Potency entry in experiment [1] and in experiment [2] was “inactive” throughout.

For the compound `CCN(CC)c1ccc(C(=C2C=CC(=[N+](CC)CC)C=C2)c2cc(S(=O)(=O)O)ccc2S(=O)(=O)[O-])cc1`, the values for the Potency in experiment [1] and in experiment [2] were 15 µM (active) and 11.9 µM (active), respectively.

On to `CN1CCC(=C2c3ccccc3Sc3ccccc32)CC1`, for which the Potency entry in experiment [1] and in experiment [3] was “inactive” in each case.

Consider `C[C@H](CCC(=O)O)[C@H]1CC[C@H]2[C@@H]3CC[C@@H]4C[C@H](O)CC[C@]4(C)[C@H]3C[C@H](O)[C@]12C`, for which the Potency result in experiment [1] and in experiment [3] was “inactive” throughout.
